Assays:
[1] = target: T1, Serine/threonine-protein kinase Nek9 (Homo sapiens) (UniProt Q8TD19); conditions: at 1 µM;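 further: each value is a mean percent inhibition of NEK9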
T1 sequence (whole entry): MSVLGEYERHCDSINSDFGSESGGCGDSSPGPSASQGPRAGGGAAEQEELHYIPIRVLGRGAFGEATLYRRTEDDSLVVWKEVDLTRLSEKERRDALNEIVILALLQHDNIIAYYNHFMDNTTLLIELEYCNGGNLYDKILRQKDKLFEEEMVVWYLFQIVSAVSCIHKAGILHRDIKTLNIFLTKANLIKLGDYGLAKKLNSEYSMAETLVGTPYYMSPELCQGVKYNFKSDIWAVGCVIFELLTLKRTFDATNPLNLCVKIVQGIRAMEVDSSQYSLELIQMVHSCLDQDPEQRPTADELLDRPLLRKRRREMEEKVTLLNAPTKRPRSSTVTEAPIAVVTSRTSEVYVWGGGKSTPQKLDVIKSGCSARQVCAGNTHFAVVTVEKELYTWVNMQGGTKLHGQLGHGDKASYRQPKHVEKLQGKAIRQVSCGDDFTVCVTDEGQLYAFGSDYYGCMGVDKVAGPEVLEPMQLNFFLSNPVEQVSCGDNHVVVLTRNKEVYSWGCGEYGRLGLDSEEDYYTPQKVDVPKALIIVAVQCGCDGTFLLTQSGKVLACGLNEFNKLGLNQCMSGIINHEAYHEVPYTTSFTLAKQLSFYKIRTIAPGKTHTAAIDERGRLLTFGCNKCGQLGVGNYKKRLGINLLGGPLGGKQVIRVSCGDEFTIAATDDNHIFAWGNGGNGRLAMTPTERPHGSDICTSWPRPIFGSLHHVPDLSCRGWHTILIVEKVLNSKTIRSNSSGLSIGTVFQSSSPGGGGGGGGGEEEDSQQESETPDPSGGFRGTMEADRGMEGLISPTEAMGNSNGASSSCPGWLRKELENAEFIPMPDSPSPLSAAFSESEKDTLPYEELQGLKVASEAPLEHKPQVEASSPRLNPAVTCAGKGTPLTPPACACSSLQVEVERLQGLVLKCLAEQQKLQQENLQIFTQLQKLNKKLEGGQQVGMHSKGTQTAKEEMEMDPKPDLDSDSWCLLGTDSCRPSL

[2] = target: Serine/threonine-protein kinase PLK1 (Homo sapiens) (UniProt P53350); conditions: at 0.1 µM
Serine/threonine-protein kinase PLK1 (Homo sapiens), sequence (P53350 whole entry): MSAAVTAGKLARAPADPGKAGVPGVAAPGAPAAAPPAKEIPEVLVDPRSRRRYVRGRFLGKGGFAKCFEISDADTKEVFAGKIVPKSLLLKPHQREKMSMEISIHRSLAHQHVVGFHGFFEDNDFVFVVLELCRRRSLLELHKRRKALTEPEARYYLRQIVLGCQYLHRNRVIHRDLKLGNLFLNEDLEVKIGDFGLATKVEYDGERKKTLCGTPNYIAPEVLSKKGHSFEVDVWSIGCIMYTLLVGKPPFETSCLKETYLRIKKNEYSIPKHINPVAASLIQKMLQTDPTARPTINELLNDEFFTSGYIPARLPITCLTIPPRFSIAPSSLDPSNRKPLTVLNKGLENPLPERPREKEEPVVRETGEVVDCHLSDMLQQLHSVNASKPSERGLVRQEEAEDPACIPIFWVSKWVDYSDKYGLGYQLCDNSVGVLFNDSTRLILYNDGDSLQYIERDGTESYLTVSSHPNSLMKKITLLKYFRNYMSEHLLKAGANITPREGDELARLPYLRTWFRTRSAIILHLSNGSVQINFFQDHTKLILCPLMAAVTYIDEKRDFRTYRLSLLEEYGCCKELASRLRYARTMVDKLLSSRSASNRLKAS

[3] = target: Serine/threonine-protein kinase PLK1 (Homo sapiens) (UniProt P53350); conditions: at 1 µM
[4] = target: T2, Dual specificity protein kinase TTK (Homo sapiens) (UniProt P33981); conditions: at 0.1 µM
T2 sequence (whole entry): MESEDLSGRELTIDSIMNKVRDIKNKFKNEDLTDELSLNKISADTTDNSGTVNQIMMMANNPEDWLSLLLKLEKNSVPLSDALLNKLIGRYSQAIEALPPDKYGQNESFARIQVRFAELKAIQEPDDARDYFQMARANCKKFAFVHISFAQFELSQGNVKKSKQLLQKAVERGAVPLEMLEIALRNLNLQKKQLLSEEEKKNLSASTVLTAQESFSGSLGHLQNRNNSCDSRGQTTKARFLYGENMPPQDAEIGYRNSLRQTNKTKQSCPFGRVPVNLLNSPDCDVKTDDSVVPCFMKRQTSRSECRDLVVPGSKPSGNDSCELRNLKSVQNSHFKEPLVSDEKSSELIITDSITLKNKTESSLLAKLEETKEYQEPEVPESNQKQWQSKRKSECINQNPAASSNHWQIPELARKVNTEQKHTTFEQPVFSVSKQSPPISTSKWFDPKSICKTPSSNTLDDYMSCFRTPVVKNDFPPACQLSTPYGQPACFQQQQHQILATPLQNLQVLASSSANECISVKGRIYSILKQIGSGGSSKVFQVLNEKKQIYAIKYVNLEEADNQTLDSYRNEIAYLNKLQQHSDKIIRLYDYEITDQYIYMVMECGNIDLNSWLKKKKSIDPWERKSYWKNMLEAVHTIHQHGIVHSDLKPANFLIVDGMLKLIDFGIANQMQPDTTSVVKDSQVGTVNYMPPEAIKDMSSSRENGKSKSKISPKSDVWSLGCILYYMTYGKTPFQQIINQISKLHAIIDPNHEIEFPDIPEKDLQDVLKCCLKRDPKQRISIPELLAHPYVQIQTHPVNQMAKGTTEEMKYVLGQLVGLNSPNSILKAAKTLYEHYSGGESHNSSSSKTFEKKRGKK

[5] = system: T3, Receptor-type tyrosine-protein kinase FLT3 (Homo sapiens), P36888 [D835Y]; conditions: at 1 µM
T3 sequence (whole entry): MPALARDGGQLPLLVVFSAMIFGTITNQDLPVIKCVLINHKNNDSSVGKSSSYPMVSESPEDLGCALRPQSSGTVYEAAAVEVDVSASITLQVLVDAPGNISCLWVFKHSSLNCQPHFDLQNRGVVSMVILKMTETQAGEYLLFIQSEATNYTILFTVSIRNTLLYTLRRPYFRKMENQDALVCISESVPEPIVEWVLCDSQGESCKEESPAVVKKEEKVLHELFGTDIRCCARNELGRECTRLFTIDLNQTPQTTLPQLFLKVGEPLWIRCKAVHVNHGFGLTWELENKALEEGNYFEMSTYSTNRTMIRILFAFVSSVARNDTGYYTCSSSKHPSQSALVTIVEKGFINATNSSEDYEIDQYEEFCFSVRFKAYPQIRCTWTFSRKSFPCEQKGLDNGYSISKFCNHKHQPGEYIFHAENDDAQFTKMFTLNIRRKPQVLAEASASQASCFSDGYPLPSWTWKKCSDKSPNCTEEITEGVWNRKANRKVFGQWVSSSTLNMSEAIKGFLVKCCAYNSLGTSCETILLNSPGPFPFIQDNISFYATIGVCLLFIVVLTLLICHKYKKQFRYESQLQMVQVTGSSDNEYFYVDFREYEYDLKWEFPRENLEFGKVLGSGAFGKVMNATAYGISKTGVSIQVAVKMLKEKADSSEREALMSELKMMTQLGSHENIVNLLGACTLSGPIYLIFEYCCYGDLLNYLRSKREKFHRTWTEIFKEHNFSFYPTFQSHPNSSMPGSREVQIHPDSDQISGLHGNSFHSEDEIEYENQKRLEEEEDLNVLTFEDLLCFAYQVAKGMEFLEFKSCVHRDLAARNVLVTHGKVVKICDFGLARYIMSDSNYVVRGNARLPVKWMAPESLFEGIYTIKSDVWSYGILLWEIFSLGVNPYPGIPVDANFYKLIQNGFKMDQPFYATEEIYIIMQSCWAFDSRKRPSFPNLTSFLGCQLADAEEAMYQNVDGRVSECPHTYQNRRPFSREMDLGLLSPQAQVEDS

[6] = target: Vascular endothelial growth factor receptor 3 (Homo sapiens) (UniProt P35916); conditions: at 0.1 µM
Vascular endothelial growth factor receptor 3 (Homo sapiens), sequence (P35916 whole entry): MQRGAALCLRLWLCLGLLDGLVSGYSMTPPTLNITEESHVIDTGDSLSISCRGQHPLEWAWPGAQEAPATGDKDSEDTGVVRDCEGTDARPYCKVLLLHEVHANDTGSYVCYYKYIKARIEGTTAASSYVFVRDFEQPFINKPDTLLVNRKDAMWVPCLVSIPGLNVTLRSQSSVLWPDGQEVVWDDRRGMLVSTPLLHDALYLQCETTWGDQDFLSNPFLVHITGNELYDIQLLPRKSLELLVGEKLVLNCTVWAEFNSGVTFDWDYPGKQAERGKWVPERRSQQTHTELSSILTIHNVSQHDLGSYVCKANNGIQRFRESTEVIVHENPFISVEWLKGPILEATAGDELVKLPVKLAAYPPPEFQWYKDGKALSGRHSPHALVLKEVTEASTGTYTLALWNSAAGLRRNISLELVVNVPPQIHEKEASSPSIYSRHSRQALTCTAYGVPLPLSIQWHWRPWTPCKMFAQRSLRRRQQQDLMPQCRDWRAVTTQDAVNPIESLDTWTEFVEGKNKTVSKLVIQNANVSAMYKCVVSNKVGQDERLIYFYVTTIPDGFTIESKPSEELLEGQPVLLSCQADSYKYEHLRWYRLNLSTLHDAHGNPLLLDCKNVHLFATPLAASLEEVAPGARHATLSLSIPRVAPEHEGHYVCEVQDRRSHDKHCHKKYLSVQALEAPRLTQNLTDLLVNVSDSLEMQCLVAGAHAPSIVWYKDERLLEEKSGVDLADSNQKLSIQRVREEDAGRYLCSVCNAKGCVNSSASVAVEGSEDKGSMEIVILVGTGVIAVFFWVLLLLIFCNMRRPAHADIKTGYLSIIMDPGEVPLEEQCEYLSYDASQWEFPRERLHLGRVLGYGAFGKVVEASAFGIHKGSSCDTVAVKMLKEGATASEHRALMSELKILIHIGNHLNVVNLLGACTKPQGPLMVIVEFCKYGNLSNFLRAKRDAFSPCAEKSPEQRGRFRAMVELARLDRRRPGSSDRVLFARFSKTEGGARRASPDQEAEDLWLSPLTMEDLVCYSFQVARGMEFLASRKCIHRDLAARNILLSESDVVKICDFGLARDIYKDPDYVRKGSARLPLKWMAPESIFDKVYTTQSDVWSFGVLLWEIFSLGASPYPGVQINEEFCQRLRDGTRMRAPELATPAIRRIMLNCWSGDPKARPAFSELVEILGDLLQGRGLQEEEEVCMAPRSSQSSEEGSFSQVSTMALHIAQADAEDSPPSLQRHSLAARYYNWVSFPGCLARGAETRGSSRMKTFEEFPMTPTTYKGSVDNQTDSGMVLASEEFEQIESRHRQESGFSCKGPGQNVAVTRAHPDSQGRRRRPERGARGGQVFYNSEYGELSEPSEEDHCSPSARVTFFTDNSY

[7] = target: Vascular endothelial growth factor receptor 3 (Homo sapiens) (UniProt P35916); conditions: at 1 µM
[8] = target: Macrophage colony-stimulating factor 1 receptor (Homo sapiens) (UniProt P07333); conditions: at 0.1 µM
Macrophage colony-stimulating factor 1 receptor (Homo sapiens), sequence (P07333 whole entry): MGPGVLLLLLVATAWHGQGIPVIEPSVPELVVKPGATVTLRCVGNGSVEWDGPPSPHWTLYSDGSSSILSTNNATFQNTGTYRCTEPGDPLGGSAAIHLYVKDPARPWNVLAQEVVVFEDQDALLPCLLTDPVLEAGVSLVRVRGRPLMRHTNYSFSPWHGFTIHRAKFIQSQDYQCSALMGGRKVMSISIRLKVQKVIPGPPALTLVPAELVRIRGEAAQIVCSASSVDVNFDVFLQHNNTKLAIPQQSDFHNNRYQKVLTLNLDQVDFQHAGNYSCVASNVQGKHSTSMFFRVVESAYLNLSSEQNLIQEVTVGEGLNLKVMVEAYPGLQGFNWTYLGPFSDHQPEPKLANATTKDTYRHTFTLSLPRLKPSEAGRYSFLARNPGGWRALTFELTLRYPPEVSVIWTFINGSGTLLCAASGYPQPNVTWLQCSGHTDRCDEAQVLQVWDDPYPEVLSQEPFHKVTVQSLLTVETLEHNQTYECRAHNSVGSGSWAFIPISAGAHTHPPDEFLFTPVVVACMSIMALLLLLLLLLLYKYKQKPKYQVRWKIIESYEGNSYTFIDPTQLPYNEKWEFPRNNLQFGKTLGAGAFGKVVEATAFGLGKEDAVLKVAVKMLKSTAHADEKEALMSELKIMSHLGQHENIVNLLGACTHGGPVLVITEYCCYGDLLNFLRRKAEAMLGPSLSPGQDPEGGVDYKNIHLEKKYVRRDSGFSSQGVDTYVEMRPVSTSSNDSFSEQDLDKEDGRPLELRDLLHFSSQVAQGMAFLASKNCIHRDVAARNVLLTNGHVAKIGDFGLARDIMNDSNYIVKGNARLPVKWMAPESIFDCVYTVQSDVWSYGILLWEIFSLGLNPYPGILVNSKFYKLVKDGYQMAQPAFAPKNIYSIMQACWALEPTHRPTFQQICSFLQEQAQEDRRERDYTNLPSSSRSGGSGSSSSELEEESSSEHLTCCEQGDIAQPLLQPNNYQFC

[9] = target: Macrophage colony-stimulating factor 1 receptor (Homo sapiens) (UniProt P07333); conditions: at 1 µM
[10] = target: Tyrosine-protein kinase Fyn (Homo sapiens) (UniProt P06241); conditions: at 0.1 µM
Tyrosine-protein kinase Fyn (Homo sapiens), sequence (P06241 2-537 limits assumed): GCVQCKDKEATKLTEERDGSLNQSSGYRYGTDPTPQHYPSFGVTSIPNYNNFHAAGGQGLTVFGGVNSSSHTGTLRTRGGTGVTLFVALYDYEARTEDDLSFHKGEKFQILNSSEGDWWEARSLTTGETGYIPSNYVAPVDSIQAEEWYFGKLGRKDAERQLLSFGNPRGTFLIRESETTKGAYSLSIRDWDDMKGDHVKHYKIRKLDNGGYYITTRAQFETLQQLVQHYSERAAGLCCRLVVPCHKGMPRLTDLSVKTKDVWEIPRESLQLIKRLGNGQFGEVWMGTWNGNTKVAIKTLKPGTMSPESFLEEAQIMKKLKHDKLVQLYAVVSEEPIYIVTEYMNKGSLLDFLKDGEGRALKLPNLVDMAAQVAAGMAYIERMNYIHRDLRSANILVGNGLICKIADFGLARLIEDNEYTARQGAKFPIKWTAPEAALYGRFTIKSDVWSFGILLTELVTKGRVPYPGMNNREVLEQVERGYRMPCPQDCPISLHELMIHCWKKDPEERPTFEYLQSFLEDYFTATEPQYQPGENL

SMILES	inhibition [1] [%]	inhibition [2] [%]	inhibition [3] [%]	inhibition [4] [%]	inhibition [5] [%]	inhibition [6] [%]	inhibition [7] [%]	inhibition [8] [%]	inhibition [9] [%]	inhibition [10] [%]
FC(F)(F)c1ccc(-c2nn3ncccc3c2-c2ccnc(Nc3ccc4c(c3)OCCO4)n2)cc1	-0.89	0.09	-1.77	3.35	-0.25	-2.47	4.74	0.29	10.3	2.65
O=C1Nc2ccccc2/C1=C/Nc1ccc2[nH]c(=O)[nH]c2c1	15.6	5.67	3.82	15.4	65.9	4.3	26.6	11.9	48.2	4.36
Cc1cc(Cl)cc2c1NC(=O)C2=NNc1ccc(S(N)(=O)=O)cc1	10.9	6.15	2.07	4.88	-4.47	1.38	1.06	-2.64	8.32	0.94
COc1cc(/C=N/Nc2ncnc3c2cnn3C(C)C)ccc1O	5.67	3.79	4.86	4.56	23.1	13.8	22.1	8.23	42.3	8.53
NS(=O)(=O)c1cccc(-c2cc3ccncc3cc2OCc2ccccc2)c1	5.52	3.05	4.2	7.53	-1.3	15.2	18.5	4.7	5.36	4.1
CCS(=O)(=O)c1ccc(OC)c(Nc2nccc(N(C)c3ccc4c(C)n[nH]c4c3)n2)c1	6.15	4.22	8.94	10.8	-5.27	94.8	104	5.72	32.2	39
Nc1nccc(C#Cc2cncnc2Nc2ccc(OCc3cccc(F)c3)c(Cl)c2)n1	1.53	3.36	3.68	5.31	7.19	3.89	0.33	2.3	5.18	-0.31
CN1CCN(C(=O)c2ccc(NC(=O)Nc3ccc(N(C)c4ccnc(Nc5ccc(CS(C)(=O)=O)cc5)n4)cc3)cc2)CC1	30.1	2.98	3.2	2.87	25.1	8.95	37.5	87.7	81.2	0.29
ON=C1CCc2cc(-c3nc(C4CCNCC4)[nH]c3-c3ccncc3)ccc21	1.01	1.85	0.96	3.99	2.96	-0.02	0.4	2.19	0.63	2.09
Cc1ccc2c(-c3ccnc(Nc4cccc(C(F)(F)F)c4)n3)c(-c3ccccc3)nn2n1	7.33	7.39	6.37	10.5	1.38	4.59	24.9	1.77	23.1	15.6
CS(=O)(=O)Nc1cccc(-c2ccc3c(NC(=O)C4CC4)n[nH]c3c2)c1	3.4	0.09	2.1	2.91	-5.02	3.41	1.96	-0.21	1.8	2.53
CS(=O)(=O)CCNCc1nc(-c2ccc3ncnc(Nc4ccc(OCc5cccc(C(F)(F)F)c5)cc4)c3c2)cs1	-0.39	1.34	3.51	3.6	4.19	3.13	2.21	0.88	8.87	1.59
CCCN1CCCC(c2ccc(Nc3nc(Nc4cc(F)ccc4C(N)=O)c4cc[nH]c4n3)c(OC)c2)C1 (stereo not given)	12.8	13.3	48.1	75.9	43.4	-0.55	4.1	34.6	78.6	3.45
Nc1nccc(-c2c(-c3ccc(F)cc3)nn3cc(C(F)(F)F)ccc23)n1	0.92	2.53	0.4	1.73	-4.89	0.03	-1.18	-4.62	7.32	0.43
N#Cc1c(NC(=O)c2ccccc2F)sc2c1CCCC2	1.33	-2.61	0.29	1.48	-1.19	-2.53	0.3	-4.22	-1.66	1.38
CN(C)c1cc2c(Nc3ccc4c(cnn4Cc4ccccc4)c3)ncnc2cn1	6.27	3.14	3.09	5.61	1.61	2.71	2.4	1.36	3.34	3.84
Cc1nc(-c2ccccc2)n2nc(NCCCN3CCOCC3)ncc12	8.77	3.18	3.22	6.18	1.89	2.75	2.24	1.73	10.9	1.73
CCn1c(-c2nonc2N)nc2c(C#CC(C)(C)O)nc(OCCNC)cc21	7.49	6.83	8.02	7.19	-0.49	1.76	11.6	-0.38	3.67	1.14
Cc1ccc(C(=O)NC2CC2)cc1-c1ccc2[nH]ncc2c1	-2.78	-2.55	-0.76	-7.32	3.33	-0.16	1.13	-5.43	4.56	-0.87
